PubChem BioAssay (EPA / NIEHS)
Inconclusive results are not listed. The source made the active and inactive calls. The calls were made as follows, unless noted: active = hit-call score of the fitted dose curve at least 0.9, where 1 is the maximum; inconclusive = response in the unintended direction; inactive = score below 0.9.

Experiments:
[1] = target: Cellular tumor antigen p53 (Homo sapiens) (UniProt P04637); assay: TOX21_p53_BLA_p2_ratio: Tox21 HCT-116 p53 Agonism Beta-lactamase Assay, Ratio, Phase 2 (AID 2283592)
Chain of Cellular tumor antigen p53 (Homo sapiens) (P04637 whole entry, looked up): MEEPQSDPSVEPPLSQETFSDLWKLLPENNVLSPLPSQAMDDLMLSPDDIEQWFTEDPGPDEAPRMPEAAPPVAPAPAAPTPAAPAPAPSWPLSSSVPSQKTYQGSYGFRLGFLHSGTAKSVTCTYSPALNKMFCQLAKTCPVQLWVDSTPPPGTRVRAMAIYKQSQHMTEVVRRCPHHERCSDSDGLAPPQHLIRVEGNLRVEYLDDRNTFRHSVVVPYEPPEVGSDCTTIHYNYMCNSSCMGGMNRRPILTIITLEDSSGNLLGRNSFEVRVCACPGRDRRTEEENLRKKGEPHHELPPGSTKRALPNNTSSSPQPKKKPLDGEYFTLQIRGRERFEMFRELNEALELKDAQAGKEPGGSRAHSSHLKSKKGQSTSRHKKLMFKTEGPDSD
Method in brief: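 An inducible beta-lactamase reporter in HCT116 cells signals p53 pathway activation. After 16 h chemical exposure at 37C, cells load CCF4-AM substrate for 2 h at room temperature; activity is the cleaved/uncleaved emission ratio relative to DMSO.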

[2] = TOX21_p53_BLA_p3_viability: Viability Assessment in the Tox21 HCT-116 p53 Agonism Beta-lactamase Assay, Phase 3 (AID 2283593);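 also: cells exposed to compound for 16 h before reading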
Method in brief: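 Cellular ATP was quantified by CellTiter-Glo luminescence, read after 30 min at room temperature. Beforehand, HCT116 cells (4000/well) received compound 5 h post-seeding, 217-fold diluted from DMSO, then incubated 16 h at 37C.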

[3] = TOX21_p53_BLA_p4_viability: Viability Assessment in the Tox21 HCT-116 p53 Agonism Beta-lactamase Assay, Phase 4 (AID 2283597);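 also: hits lower the luminescence signal meaning cytotoxicity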
Method in brief: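 Compound exposure of HCT116 cells lasts 16 h at 37C, 5% CO2, with DMSO stocks diluted 217-fold. Cellular ATP is then quantified by CellTiter-Glo luminescence after 30 min at room temperature.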

[4] = TOX21_p53_BLA_p5_viability: Viability Assessment in the Tox21 HCT-116 p53 Agonism Beta-lactamase Assay, Phase 5 (AID 2283600)
Method in brief: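 Counter-readout for cytotoxicity: ATP-dependent luminescence from CellTiter-Glo, read in the beta-lactamase wells after 30 min at RT, following a 16 h compound exposure at 37C.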

[5] = target: Cellular tumor antigen p53 (Homo sapiens) (UniProt P04637); assay: TOX21_p53_BLA_p4_ratio: Tox21 HCT-116 p53 Agonism Beta-lactamase Assay, Ratio, Phase 4 (AID 2283601)
Method in brief: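 Signal is the blue/green (460nm/530nm) ratio of cleaved versus uncleaved CCF4-AM substrate, read after 2 h substrate loading. Cells were HCT116 carrying the p53-responsive beta-lactamase reporter, dosed 16 h at 37C, 5% CO2; CellTiter-Glo measured in parallel.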

[6] = target: Cellular tumor antigen p53 (Homo sapiens) (UniProt P04637); assay: TOX21_p53_BLA_p5_ratio: Tox21 HCT-116 p53 Agonism Beta-lactamase Assay, Ratio, Phase 5 (AID 2283599)
Method in brief: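 Beta-lactamase reporter ratio (blue 460 nm over green 530 nm, 405 nm excitation) after 2 h CCF4-AM loading, in HCT-116 cells exposed 16 h at 37 C to compounds pinned at 217-fold dilution. Increases relative to DMSO baseline scored.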

[7] = ACEA_ER_AUC_viability: ACEA Biosciences xCELLigence Real-Time Cell Analysis on Estrogen Receptor Agonism for Viability (AID 2283782);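 also: continuous compound exposure with impedance area under curve over 80 h; hit means loss of impedance signal meaning reduced cell growth or viability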
Method in brief: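 T-47D; phenol red-free RPMI1640 + 10% CS-FBS; 8 conc., 1:4 serial, max 100 uM final, ≤0.5% DMSO; n = 2; continuous exposure; impedance monitored to 80 h post-dose; AUC vs DMSO.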

[8] = target: Cellular tumor antigen p53 (Homo sapiens) (UniProt P04637); assay: TOX21_p53_BLA_p3_ratio: Tox21 HCT-116 p53 Agonism Beta-lactamase Assay, Ratio, Phase 3 (AID 2283596)
Method in brief: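 HCT116 p53-bla cells (4000/well) given compound in DMSO (217-fold dilution) after 5 h, incubated 16 h at 37C. CCF4-AM substrate 2 h at room temperature; 460/530 nm emission ratio, gain fitted against DMSO.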

[9] = CCTE_Harrill_HTTr_Viability_MCF7: CCTE's 6-hour Cell Viability Assessment for the High-Throughput Transcriptomics (HTTr) Platform, in MCF-7 cells cultured in DMEM + 10% fetal bovine serum, Harrill Lab (AID 2284010; active = hit-call score of the fitted dose curve at least 0.9, where 1 is the maximum; inactive = score below 0.9)
Method in brief: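 MCF-7 cells in DMEM + 10% FBS, 384-well, exposed 6 h to an eight-point dilution series. Membrane integrity scored by high-content imaging of propidium iodide exclusion; bidirectional fit versus DMSO.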

[10] = CCTE_Harrill_HTTr_Apoptosis_MCF7: CCTE's 6-hour Apoptosis Assessment for the High-Throughput Transcriptomics (HTTr) Platform, in MCF-7 cells cultured in DMEM + 10% fetal bovine serum, Harrill Lab (AID 2284011; active = hit-call score of the fitted dose curve at least 0.9, where 1 is the maximum; inactive = score below 0.9)
Method in brief: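 Cells are dosed with test chemicals at eight concentrations and imaged 6 hours later for caspase-3/7 activity using a green fluorogenic detection reagent. Activity is fitted in both directions against DMSO controls.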

[11] = CCTE_Harrill_HTTr_CellCount_MCF7: CCTE's Cell Proliferation Assessment for the High-Throughput Transcriptomics (HTTr) Platform, Harrill Lab (AID 2284012);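 also: cells exposed to compound for six hours; intended direction is loss of nuclei count meaning fewer cells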
Method in brief: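 MCF7 cells exposed 6 hours to an eight-point dilution series; Hoechst-stained nuclei counted by high-content imaging. Bidirectional curve fitting against DMSO baseline.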

Measured: AC50

COc1cc(C(=O)N2CCCCCCC2)cc(OC)c1OC
inactive: [1] | [2] | [3] | [4] | [5]

COCCOC(=O)CC#N
active: [7] 50 µM
inactive: [1] | [2] | [6] | [5]

CCC(=O)Nc1ccc(O)cc1
inactive: [1] | [2] | [5]

CCC(O)c1ccccc1 (configuration not stated)
inactive: [1] | [2] | [4] | [5]

CC(=O)N[C@@H](Cc1ccc(O)cc1)C(=O)O
inactive: [1] | [8] | [3] | [6] | [4]

Cc1cc(O)ccc1N
inactive: [1] | [8] | [3] | [6] | [4]

Cc1ccnc2ccccc12
inactive: [1] | [8]

OC[C@H]1O[C@@H](OCCc2ccc(O)cc2)[C@H](O)[C@@H](O)[C@@H]1O
inactive: [1] | [2] | [4] | [5]

NC(=O)Cc1cccc(C(=O)c2ccccc2)c1N
inactive: [1] | [8]

CCN1C(=O)c2ccccc2C1Nc1ccc(OCCN2CCCCC2)cc1 (configuration not stated)
inactive: [1] | [2] | [6] | [5]

CC(C(=O)O)c1ccc(C(=O)c2cccs2)cc1 (configuration not stated)
inactive: [1] | [8] | [3]

Cc1c(N=C=O)cccc1N=C=O
inactive: [1] | [8]

NC1=NCC2c3ccccc3Cc3ccccc3N12 (configuration not stated)
inactive: [1] | [8] | [3] | [6]

CCC(C)(C)CC
inactive: [1] | [8] | [3] | [6]

COC(C)OC
inactive: [1] | [2] | [5]

Nc1cccc([N+](=O)[O-])c1
inactive: [1] | [8] | [3] | [6] | [4]

O=C(c1ccc(Cl)cc1)c1ccc(Cl)cc1
not listed: [3] | [5] | [6] | [8]
inactive: all other assays above

CCC(CO)(CO)CO
inactive: [1] | [8] | [3] | [6] | [4]

COc1ccc(C2(C#N)CCC(C(=O)O)CC2)cc1OC1CCCC1 (configuration not stated)
inactive: [1] | [8] | [3] | [6] | [4]

C=CC[N+]1([C@H]2C[C@H]3[C@@H]4CC[C@H]5C[C@H](O)[C@@H](N6CCOCC6)C[C@]5(C)[C@H]4CC[C@]3(C)[C@H]2OC(C)=O)CCCC1
inactive: [1] | [8] | [3] | [6]

C[Se]CCC(N)C(=O)O (configuration not stated)
inactive: [1] | [8] | [3]

NCCCC(=O)O
inactive: [1] | [8] | [3]

O=C1CC[C@@H](C(=O)N[C@H]2C[C@@H]2c2ccccc2)N1
inactive: [1] | [2] | [4] | [5]

O=C1c2ccccc2C(=O)C1c1ccc(F)cc1
inactive: [1] | [8] | [3] | [6]

CN1CCC[C@@H]1CCO[C@](C)(c1ccccc1)c1ccc(Cl)cc1
inactive: [1] | [8] | [3] | [6] | [4]

CO/N=C(\C(=O)N[C@@H]1C(=O)N2C(C(=O)O)=C(C[N+]3(C)CCCC3)CS[C@H]12)c1csc(N)n1
inactive: [1] | [8]

O=S1OCCO1
inactive: [1] | [8]

CCC(C)(CN(C)C)OC(=O)c1ccccc1 (configuration not stated)
inactive: [1] | [8] | [3] | [6]

C1=CCC2CC=CC2C1 (configuration not stated)
inactive: [1] | [8] | [3] | [6] | [4]

CN1CCN(c2c(F)cc3c(=O)c(C(=O)O)cn4c3c2OCN4C)CC1
inactive: [1] | [8] | [3] | [6]

O=C(C(=O)c1ccco1)c1ccco1
inactive: [1] | [8] | [3] | [6] | [4]

N[C@@H](CCC(=O)Nc1ccc([N+](=O)[O-])cc1)C(=O)O
inactive: [1] | [8] | [3] | [6]

O=C1CCCC(=O)C1
inactive: [1] | [8]

C[C@]12CC[C@@H]3c4ccc(O)cc4CC[C@H]3[C@@H]1CC[C@@H]2OP(=O)(O)O
inactive: [1] | [8]

CC(N)CN (configuration not stated)
inactive: [1] | [2] | [6] | [5]

Cc1cccc(O)c1N
inactive: [1] | [2] | [6] | [5]

C=CC(C)CCC=C(C)C (configuration not stated)
inactive: [1] | [2] | [4] | [5]

COC(=O)C(C)O (configuration not stated)
inactive: [1] | [8] | [3] | [6]

COc1ccc(-c2cc(=O)c3c(O)cc(O[C@@H]4O[C@H](CO[C@@H]5O[C@@H](C)[C@H](O)[C@@H](O)[C@H]5O)[C@@H](O)[C@H](O)[C@H]4O)cc3o2)cc1O
inactive: [1] | [2] | [5]

CCCCOC(=O)CC#N
inactive: [1] | [2] | [4] | [5]

CC=C(Cl)Cl
inactive: [1] | [8] | [3] | [6] | [5]

CN1CCCN(C(c2ccccc2)c2ccc(Cl)cc2)CC1 (configuration not stated)
inactive: [1] | [8] | [6] | [4] | [5]
active: [3] 34.8 µM

CC1(C)OC(=O)NC1=O
inactive: [1] | [8] | [3] | [6] | [4] | [5]

CC(=O)Oc1cc(C(F)(F)F)ccc1C(=O)O
inactive: [1] | [8] | [3] | [6] | [4] | [5]

Cc1ccc(N(CC2=NCCN2)c2cccc(O)c2)cc1
active: [1] 31 µM | [5] 30.4 µM
inactive: [8] | [3] | [6]

Nc1c2c(nc3ccccc13)CCCC2O (configuration not stated)
inactive: [1] | [8] | [3] | [6] | [5]

Cc1ccccc1N=O
inactive: [1] | [8] | [3] | [6] | [5]

O=c1c(O)c(O)c1=O
inactive: [1] | [8] | [3] | [6] | [4] | [5]
